Among all 310,000 compounds or so, about 3,600 (1.2%) were called active.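 The calls were made as follows: active = ratio plate-corrected score three or more library SD toward inhibition, starting fluorescence score within five deviations; inactive = the rest.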 This excerpt belongs to a sample that is enriched for actives.

This experiment deals with Anoctamin-1 (Mus musculus) (UniProt Q8BHY3). The experiment is described as follows: TMEM16A chloride channel inhibitors, primary screen, cell-based, HTS (AID 588511).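 As to normalized B-score (activity score, 25-100; higher = stronger inhibition): score derived from kinetic fluorescence span divided by baseline fluorescence per well.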 The following applies: HEK293 TMEM16A/YFP iodide influx fluorescence, ionomycin; at 10 µM.
Anoctamin-1 (Mus musculus), sequence (Q8BHY3 whole entry, looked up): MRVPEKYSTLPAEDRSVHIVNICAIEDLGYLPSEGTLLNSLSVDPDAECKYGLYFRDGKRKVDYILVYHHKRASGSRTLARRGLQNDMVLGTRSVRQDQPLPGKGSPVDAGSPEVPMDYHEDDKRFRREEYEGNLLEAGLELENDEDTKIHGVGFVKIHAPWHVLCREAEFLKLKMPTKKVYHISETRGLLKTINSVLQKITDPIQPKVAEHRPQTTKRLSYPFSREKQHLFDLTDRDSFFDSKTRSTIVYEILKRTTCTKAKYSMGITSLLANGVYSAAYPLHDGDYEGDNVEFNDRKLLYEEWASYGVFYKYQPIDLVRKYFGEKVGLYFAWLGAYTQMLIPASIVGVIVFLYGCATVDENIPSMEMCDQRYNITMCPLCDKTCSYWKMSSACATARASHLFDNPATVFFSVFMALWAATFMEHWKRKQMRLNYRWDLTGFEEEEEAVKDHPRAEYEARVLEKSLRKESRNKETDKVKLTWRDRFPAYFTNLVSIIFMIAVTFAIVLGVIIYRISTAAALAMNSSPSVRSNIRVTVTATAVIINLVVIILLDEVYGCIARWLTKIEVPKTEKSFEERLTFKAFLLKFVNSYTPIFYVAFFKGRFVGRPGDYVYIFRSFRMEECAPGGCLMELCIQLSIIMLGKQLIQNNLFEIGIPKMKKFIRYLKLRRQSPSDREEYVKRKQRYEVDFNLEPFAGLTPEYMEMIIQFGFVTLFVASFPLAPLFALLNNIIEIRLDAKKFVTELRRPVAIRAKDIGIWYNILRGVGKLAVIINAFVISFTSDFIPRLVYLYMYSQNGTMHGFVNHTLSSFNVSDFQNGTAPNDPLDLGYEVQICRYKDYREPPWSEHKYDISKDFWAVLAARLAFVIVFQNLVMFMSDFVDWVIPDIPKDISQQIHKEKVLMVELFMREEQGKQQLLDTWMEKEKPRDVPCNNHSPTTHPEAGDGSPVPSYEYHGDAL
For the compound `CC(C)C[C@@H](COc1ccccc1)N1CCN(CC(C)C)CCC1=O`, the normalized B-score (activity score, 25-100; higher = stronger inhibition) result was “inactive”. The result for `CCc1ccc(-c2nc(SCC(=O)NC3CCCC3)n[nH]2)cc1` reads 25 (active); that for `O=c1c(-c2ccc3c(c2)OCCO3)c(C(F)(F)F)oc2cc(O)cc(O)c12`, “inactive”; that for `O=C(NCc1ccc(F)cc1)C(c1ccccc1)N(C(=O)c1csnn1)C1CC1` (centres undefined), “inactive”. In the case of `CC(=O)NCCc1nc2cc(NC(=O)c3ccccc3)ccc2n1C`, the normalized B-score (activity score, 25-100; higher = stronger inhibition) entry was “inactive”.

As to `COc1ccc(S(=O)(=O)NCCCc2ccccc2)cc1`, the normalized B-score (activity score, 25-100; higher = stronger inhibition) entry is “inactive”. For the compound `CC1(C)CC(=O)C=C(N2CCCC2)C1`, the normalized B-score (activity score, 25-100; higher = stronger inhibition) entry was “inactive”. Regarding `Cc1ccc(F)cc1NC(=O)Cc1nn(C)c(=O)c2ccccc12`, the normalized B-score (activity score, 25-100; higher = stronger inhibition) is 100 (active). The same measure for `CCOC(=O)c1cc(=O)c2ccc(OCc3ccccc3)cc2o1`: “inactive”; for `CCOc1ccc2nc(NC(=O)c3cc([N+](=O)[O-])ccc3N3CCOCC3)sc2c1`: “inactive”. In the case of `O=C(N/N=C/c1cccc2cccnc12)[C@H]1C[C@@H]1c1ccccc1`, the normalized B-score (activity score, 25-100; higher = stronger inhibition) entry was “inactive”.

Regarding `CC(=O)Nc1ccc(NC(=O)[C@@H](NC(=O)c2cccc(C)c2)C(C)C)cc1`, the normalized B-score (activity score, 25-100; higher = stronger inhibition) entry was “inactive”.

Take `COc1ccc(CN2CN(C3CCCC3)CSC2=S)cc1`: the normalized B-score (activity score, 25-100; higher = stronger inhibition) result was “inactive”.

Consider `COc1cc(CNCc2ccc(OC)c3ccccc23)cc(OC)c1OC`, for which the normalized B-score (activity score, 25-100; higher = stronger inhibition) result is “inactive”. The same measure for `O=C(Nc1nc(-c2ccc3c(c2)OCO3)cs1)c1ccncc1`: 100 (active); for `Cc1ccnc(N2C(=O)c3ccccc3C2Nc2ccc3c(c2)OCCO3)c1` (centres undefined): “inactive”; for `COCc1c(C(=O)OCc2c(C)noc2C)oc2ccccc12`: “inactive”. The result for `CC(=O)Nc1c2c(nn1-c1ccc(C)cc1C)CS(=O)C2` (centres undefined) reads “inactive”; that for `CCC1SC2=NCCN2C1(O)c1ccc(Cl)cc1` (centres undefined), “inactive”. The same measure for `CCCCCCCCCCOC(=O)Cn1c(COc2ccc(C)cc2)[n+](C)c2ccccc21`: 25 (active). With `N#CC1=C(SCc2ccc(C#N)cc2)N=C(N)C(c2nc(-c3ccccc3)cs2)C12CCCCC2` (centres undefined), the normalized B-score (activity score, 25-100; higher = stronger inhibition) entry was “inactive”. As for `O=C(COC(=O)CNS(=O)(=O)c1ccccc1)NC12CC3CC(CC(C3)C1)C2`, the normalized B-score (activity score, 25-100; higher = stronger inhibition) entry was “inactive”.

`CCOC(=O)[C@H]1[C@H]2COc3ccc(Cl)cc3[C@@H]2N2C(=O)c3cc(C)ccc3NC(=O)[C@@]12C`: the normalized B-score (activity score, 25-100; higher = stronger inhibition) entry was “inactive”. Regarding `COc1ccc(NC(=O)c2cnc(NS(=O)(=O)c3ccccc3)nc2)cc1`, the normalized B-score (activity score, 25-100; higher = stronger inhibition) entry is “inactive”. Regarding `Cc1ccc(NC(=O)CSc2nn3c(=O)c(C)nnc3s2)cc1Cl`, the normalized B-score (activity score, 25-100; higher = stronger inhibition) result is “inactive”. The same measure for `CCN(CC)S(=O)(=O)c1ccc(N(C)Cc2cccc(OC)c2OC)nc1`: 25 (active).

With `COC(=O)[C@@H]1CC(O)CN1C(=O)C12CC3CC(CC(C3)C1)C2` (some centres undefined), the normalized B-score (activity score, 25-100; higher = stronger inhibition) result is “inactive”. The result for `CCOC(=O)c1cccc(NC(=O)CCn2nnc3ccccc32)c1` reads 100 (active); that for `COc1ccc(Nc2ncnc3sc(-c4ccccc4)cc23)c(OC)c1`, “inactive”; that for `Cc1cc(C)cc(NC(=O)Cn2cnc3c(nnn3Cc3ccc(F)cc3)c2=O)c1`, “inactive”.

For the compound `CC(=O)c1cccc(OCc2cc(C(=O)NC(C)Cc3cccnc3)no2)c1` (centres undefined), the normalized B-score (activity score, 25-100; higher = stronger inhibition) result was “inactive”. The result for `COc1ccc(CNC(=O)CN(Cc2ccccc2Cl)C(=O)c2csnn2)cc1` reads “inactive”. The same measure for `Cc1oc2nc(SCC(=O)NCc3cccnc3)nc(N)c2c1C`: 100 (active).

With `O=S(=O)(c1ccccc1)N1CCc2ccccc21`, the normalized B-score (activity score, 25-100; higher = stronger inhibition) entry is “inactive”. The same measure for `Nc1nc(SCC(=O)Nc2cc(C(F)(F)F)ccc2Cl)[nH]c(=O)c1NC(=O)c1ccco1`: “inactive”; for `Cc1ccc(/C=N/NC(=O)C(NC(=O)c2ccccc2)c2n[nH]c(=O)c3ccccc23)cc1` (centres undefined): “inactive”; for `C=C(C)Cn1c(C)cc(C)c(S(=O)(=O)c2ccccc2C)c1=O`: 100 (active). The result for `Cc1cccc(NC(=O)CSc2nnc(CCCCCNC(=O)OC(C)(C)C)o2)c1C` reads “inactive”; that for `CS(=O)(=O)N(CC(=O)N1CCOCC1)c1cccc(Cl)c1Cl`, “inactive”; that for `CC1Cc2ccccc2N1S(=O)(=O)c1c(N)n(C)c(=O)n(C)c1=O` (centres undefined), “inactive”.

Turning to `Cc1onc(-c2ccccc2)c1C(=O)NNC(=S)NC(=O)c1ccc(F)cc1`, the normalized B-score (activity score, 25-100; higher = stronger inhibition) result was “inactive”. The result for `CC(=O)N1c2ccc(S(=O)(=O)N3CCCC(C(=O)Nc4cccc(Cl)c4)C3)cc2CC1C` (centres undefined) reads “inactive”; that for `COc1ccc(-n2c(C)cc(C(=O)CSc3nnc(-c4cccs4)o3)c2C)cc1`, 100 (active). The result for `CCc1cc2c(NC3CCCC3)ncnc2s1` reads “inactive”; that for `Cc1cccnc1NC(=O)Cn1c(=O)oc2ccccc21`, “inactive”. Consider `CC1CN(C(=O)c2ccc3c(c2)OCO3)OC(c2ccccc2)O1` (centres undefined), for which the normalized B-score (activity score, 25-100; higher = stronger inhibition) entry is “inactive”. The same measure for `CC(=O)c1cc(CN2CCC(C(=O)Nc3cccc(-c4cscn4)c3)CC2)cs1`: 25 (active); for `O=C(CSc1ncn[nH]1)Nc1nc(-c2cccc([N+](=O)[O-])c2)cs1`: “inactive”. The same measure for `COc1ccc(C(=O)OCC(=O)Nc2ccc3[nH]c(=O)[nH]c3c2)c(OC)c1OC`: “inactive”.
